# Test results taken from the supplement of paper PMC11732987, “Enantioselective OTUD7B fragment discovery through chemoproteomics screening and high-throughput optimisation” (Communications Chemistry, 2025).
# A number with no mark means an inactive call.
# Tests used:
# Assay in all cases: log2 ratio of Biotin-Ahx-Ub-VS probe labelling (fragment/DMSO); higher = less target engagement (more negative = stronger competition), active = hit call of the paper (q ≤ 0.05, log2 ratio ≤ -1)
# Settings in all cases: compound concentration: 200 uM; treatment time: 3 h
# USP19 = target: T1, USP19 (UniProt O94966)
# T1 sequence (whole entry): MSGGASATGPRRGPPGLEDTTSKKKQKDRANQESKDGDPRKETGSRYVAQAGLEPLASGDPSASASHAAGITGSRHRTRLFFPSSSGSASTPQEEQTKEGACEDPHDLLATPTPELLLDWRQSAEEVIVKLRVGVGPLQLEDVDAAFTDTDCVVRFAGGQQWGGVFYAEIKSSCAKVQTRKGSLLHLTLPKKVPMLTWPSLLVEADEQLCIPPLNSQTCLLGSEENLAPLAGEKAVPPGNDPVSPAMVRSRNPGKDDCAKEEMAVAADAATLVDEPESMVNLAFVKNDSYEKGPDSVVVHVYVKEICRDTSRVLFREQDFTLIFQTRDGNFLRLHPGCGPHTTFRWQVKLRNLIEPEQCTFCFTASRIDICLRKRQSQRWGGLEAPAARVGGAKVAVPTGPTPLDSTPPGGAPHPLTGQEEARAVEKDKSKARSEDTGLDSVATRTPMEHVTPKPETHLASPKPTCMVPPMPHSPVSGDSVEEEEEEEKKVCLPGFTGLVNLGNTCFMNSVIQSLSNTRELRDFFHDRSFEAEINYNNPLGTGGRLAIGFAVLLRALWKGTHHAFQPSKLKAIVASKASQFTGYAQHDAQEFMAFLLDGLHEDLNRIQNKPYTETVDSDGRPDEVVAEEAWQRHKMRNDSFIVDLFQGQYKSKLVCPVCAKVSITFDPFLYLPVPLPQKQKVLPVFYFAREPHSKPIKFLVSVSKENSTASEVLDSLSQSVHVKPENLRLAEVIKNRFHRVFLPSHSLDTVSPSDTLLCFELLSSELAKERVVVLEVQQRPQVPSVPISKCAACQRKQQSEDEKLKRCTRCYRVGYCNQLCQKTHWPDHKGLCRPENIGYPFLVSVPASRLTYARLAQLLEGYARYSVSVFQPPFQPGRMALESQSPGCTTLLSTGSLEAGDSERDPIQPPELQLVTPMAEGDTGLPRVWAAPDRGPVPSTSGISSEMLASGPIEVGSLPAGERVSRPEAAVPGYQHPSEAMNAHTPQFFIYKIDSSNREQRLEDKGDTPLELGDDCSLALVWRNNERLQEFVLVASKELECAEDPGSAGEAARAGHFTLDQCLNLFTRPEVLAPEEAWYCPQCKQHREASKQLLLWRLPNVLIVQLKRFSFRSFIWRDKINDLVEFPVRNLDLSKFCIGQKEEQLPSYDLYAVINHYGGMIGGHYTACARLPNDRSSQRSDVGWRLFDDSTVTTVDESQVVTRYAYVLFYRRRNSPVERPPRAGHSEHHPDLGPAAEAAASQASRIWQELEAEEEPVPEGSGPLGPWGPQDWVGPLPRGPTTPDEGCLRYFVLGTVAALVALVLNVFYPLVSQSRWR
# Method in brief: (§1)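 HEK293T lysate (495 µg per sample, in Tris/CHAPS/IGEPAL buffer with protease inhibitors) was treated in triplicate with fragment at 200 µM or with DMSO for 3 h. It was then treated with Biotin-Ahx-Ub-VS (0.5 µM final) for 1 h. Labelled DUBs were NeutrAvidin-enriched, digested with LysC and trypsin, and run by diaPASEF LC-MS/MS. Spectronaut label-free quantities were global-median-normalised. Values are average log2 ratios fragment/DMSO by unpaired t-test, using proteins with ≥2 unique peptides.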
# USP24 = USP24 (UniProt Q9UPU5)
# Chain of USP24 (Q9UPU5 whole entry): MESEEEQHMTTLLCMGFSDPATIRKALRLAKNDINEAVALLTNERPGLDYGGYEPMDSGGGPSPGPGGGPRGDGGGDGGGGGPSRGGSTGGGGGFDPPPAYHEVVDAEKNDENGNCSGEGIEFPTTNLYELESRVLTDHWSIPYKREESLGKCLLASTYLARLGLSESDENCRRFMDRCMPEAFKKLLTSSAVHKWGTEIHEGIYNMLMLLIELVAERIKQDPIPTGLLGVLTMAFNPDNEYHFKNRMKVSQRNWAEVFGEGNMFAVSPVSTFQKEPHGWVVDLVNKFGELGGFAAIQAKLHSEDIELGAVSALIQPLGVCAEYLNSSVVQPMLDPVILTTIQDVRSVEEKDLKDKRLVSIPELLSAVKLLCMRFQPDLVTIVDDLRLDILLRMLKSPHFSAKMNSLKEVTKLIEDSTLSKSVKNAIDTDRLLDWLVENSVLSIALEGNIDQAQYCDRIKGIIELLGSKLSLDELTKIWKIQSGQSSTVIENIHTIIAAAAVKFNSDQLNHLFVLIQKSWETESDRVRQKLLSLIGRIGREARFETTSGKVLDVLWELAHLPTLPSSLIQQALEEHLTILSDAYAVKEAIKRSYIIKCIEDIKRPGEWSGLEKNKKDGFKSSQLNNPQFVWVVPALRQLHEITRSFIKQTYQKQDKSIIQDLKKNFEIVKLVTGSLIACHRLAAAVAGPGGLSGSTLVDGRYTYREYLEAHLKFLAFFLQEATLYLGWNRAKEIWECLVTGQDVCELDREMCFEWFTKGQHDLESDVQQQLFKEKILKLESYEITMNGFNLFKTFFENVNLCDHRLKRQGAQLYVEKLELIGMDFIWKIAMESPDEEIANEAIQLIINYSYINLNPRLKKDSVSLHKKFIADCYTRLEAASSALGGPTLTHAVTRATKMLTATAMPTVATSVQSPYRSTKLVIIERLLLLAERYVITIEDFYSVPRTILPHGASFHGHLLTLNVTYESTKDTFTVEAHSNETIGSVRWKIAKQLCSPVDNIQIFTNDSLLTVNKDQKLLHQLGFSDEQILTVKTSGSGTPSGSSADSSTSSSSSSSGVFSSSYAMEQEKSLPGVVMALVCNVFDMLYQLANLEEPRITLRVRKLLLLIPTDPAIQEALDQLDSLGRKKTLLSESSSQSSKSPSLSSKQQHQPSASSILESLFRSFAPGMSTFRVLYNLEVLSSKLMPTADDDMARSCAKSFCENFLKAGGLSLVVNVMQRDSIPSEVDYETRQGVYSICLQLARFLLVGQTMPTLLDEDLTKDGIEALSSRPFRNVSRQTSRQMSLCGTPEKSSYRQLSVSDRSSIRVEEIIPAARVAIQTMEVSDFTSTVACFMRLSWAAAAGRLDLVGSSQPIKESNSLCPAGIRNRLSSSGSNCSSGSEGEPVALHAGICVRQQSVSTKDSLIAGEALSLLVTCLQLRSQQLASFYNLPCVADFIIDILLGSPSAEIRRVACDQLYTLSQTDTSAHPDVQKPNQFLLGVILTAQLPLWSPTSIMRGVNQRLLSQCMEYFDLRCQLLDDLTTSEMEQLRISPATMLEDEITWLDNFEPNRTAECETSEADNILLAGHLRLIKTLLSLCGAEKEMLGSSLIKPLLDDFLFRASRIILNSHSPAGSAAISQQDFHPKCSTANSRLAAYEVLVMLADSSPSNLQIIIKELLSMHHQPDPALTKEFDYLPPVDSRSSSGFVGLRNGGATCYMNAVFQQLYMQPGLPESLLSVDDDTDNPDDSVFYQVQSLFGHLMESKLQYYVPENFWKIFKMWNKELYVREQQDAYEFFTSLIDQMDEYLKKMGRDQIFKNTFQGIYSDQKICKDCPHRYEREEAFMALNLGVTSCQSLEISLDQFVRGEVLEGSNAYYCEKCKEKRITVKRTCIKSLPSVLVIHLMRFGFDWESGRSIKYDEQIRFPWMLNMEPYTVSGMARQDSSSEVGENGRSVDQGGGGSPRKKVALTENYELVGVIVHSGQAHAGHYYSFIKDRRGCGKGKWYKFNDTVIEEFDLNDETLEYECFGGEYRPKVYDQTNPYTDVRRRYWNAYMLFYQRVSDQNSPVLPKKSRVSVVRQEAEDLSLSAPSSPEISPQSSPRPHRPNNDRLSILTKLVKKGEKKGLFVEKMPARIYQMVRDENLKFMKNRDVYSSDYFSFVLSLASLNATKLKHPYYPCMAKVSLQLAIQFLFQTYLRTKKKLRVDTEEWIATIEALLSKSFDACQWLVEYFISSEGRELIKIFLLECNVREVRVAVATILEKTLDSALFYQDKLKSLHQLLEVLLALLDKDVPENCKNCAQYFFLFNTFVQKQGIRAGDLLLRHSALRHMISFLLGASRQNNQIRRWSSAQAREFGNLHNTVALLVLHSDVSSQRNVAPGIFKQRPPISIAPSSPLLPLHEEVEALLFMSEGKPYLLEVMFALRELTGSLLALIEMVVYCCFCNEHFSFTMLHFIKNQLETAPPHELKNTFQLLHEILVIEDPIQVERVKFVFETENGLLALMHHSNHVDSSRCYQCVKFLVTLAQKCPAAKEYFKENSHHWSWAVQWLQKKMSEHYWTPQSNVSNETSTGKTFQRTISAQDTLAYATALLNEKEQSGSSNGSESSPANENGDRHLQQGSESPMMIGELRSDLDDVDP
# Method in brief: as §1
# USP25 = target: T2, USP25 (UniProt Q9UHP3)
# T2 sequence (whole entry): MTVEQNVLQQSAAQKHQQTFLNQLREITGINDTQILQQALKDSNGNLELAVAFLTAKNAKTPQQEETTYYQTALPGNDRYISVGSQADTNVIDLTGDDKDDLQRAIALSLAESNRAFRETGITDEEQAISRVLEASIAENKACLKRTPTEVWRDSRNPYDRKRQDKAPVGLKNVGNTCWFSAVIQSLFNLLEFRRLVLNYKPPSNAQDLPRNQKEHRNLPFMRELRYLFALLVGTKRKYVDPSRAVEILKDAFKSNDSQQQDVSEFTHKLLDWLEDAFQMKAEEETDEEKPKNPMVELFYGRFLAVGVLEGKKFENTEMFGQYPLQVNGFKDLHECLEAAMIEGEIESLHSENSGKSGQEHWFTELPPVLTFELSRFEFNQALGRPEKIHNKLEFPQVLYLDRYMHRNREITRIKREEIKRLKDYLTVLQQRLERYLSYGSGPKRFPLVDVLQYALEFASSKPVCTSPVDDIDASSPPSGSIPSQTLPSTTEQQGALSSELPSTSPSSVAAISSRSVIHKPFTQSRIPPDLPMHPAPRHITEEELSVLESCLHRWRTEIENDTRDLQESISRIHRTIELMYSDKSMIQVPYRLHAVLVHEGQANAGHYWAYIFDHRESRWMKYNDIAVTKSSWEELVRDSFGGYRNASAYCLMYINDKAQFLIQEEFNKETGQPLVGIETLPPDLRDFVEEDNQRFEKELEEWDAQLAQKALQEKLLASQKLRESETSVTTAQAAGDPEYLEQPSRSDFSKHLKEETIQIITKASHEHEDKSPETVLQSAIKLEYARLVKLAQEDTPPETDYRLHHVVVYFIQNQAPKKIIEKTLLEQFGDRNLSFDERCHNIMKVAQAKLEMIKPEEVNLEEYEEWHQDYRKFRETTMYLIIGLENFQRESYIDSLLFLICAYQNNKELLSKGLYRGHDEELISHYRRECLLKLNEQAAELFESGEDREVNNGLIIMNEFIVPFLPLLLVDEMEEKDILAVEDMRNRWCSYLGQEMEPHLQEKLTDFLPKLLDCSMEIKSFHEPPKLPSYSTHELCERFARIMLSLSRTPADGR
# Method in brief: as §1
# USP28 = target: T3, USP28 (UniProt Q96RU2)
# T3 sequence (whole entry): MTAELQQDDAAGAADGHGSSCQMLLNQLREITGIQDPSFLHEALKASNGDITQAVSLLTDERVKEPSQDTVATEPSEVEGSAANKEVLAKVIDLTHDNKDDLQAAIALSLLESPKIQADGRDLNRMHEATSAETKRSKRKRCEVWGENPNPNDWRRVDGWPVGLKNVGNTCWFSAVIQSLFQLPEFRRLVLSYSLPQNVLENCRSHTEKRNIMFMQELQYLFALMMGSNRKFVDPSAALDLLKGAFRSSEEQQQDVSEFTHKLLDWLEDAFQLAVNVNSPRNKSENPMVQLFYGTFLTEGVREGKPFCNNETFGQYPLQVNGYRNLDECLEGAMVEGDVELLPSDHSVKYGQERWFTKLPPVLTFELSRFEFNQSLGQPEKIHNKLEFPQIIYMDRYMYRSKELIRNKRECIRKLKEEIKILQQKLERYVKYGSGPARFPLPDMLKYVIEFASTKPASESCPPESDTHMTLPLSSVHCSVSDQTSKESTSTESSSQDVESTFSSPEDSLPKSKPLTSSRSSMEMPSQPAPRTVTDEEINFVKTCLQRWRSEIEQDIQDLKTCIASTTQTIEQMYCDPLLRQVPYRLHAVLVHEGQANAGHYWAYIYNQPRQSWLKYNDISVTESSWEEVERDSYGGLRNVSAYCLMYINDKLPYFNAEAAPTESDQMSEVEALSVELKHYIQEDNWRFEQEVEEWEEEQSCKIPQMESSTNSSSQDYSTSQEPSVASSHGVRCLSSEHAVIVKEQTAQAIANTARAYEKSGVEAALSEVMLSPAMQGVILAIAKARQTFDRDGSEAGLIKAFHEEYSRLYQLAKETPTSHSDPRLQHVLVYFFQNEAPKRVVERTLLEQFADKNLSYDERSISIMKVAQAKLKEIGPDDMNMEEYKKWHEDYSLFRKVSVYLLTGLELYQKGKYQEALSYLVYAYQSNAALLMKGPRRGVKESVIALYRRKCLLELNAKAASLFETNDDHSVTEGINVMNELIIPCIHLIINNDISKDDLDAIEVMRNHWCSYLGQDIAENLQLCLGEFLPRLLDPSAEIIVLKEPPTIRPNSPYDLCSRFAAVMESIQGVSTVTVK
# Method in brief: as §1
smiles,measurement,setting,value
CCC1c2ccsc2CCN1C(=O)CCl (centres undefined),log2 ratio of Biotin-Ahx-Ub-VS probe labelling,USP19,-0.544
same,log2 ratio of Biotin-Ahx-Ub-VS probe labelling,USP24,-1.31 (active)
same,log2 ratio of Biotin-Ahx-Ub-VS probe labelling,USP25,-0.177
same,log2 ratio of Biotin-Ahx-Ub-VS probe labelling,USP28,-0.461
